Measured values taken from the supplement of paper PMC6555819.

How the values were obtained:
Assay in all cases: PBM binding z-score (relative to random genomic background probes); higher = stronger binding; sequences stand for … in GC…GCGATTGACAGCGTAGAATGAAGG
[1] = test system: PPARg:RXRa DBDmut IVT, anti-RXR (DBD mutation: RXRa K156A/R161A, NR concentration 270 nM, RXRa partner concentration 90 nM)
Method in brief: (§1)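 Custom Agilent 4×180K protein-binding microarrays carried double-stranded probes. Their 34-nt variable regions held direct-repeat seeds, single-nucleotide variants, half-site ablations and random human genomic background sequences. Arrays were incubated 1 h with ligand-free nuclear receptor dimers in PBS pH 7.4, 2% milk, 0.02% Triton X-100, 1 mM DTT, 0.2 mg/mL BSA and 0.4 mg/ml salmon testes DNA. Antibodies against each partner (one per run) detected binding, and scanned fluorescence was regression-normalized. Binding z-scores use random background probes as reference.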

[2] = test system: PPARg:RXRa IVT, anti-PPARg (NR concentration 270 nM, RXRa partner concentration 90 nM)
Method in brief: as §1

[3] = test system: PPARg DBDmut:RXRa IVT, anti-PPARg (DBD mutation: PPARg1 K132A/R137A, NR concentration 270 nM, RXRa partner concentration 90 nM)
Method in brief: as §1

[4] = test system: PPARg DBDmut IVT, anti-PPARg (DBD mutation: PPARg1 K132A/R137A, NR concentration 270 nM)
Method in brief: as §1

[5] = test system: PPARg homodimer (NR concentration 180 nM)
Method in brief: as §1

[6] = test system: PXR:RXRa (NR concentration 270 nM, RXRa partner concentration 90 nM)
Method in brief: as §1

[7] = test system: PXR homodimer (NR concentration 270 nM)
Method in brief: as §1

[8] = test system: RARa:RXR (NR concentration 270 nM, RXRa partner concentration 90 nM)
Method in brief: as §1

[9] = test system: RARa homodimer (NR concentration 270 nM)
Method in brief: as §1

[10] = test system: RARb:RXRa (NR concentration 270 nM, RXRa partner concentration 90 nM)
Method in brief: as §1

ATATGTAGGTTAGCTGGGGTGATTCAGACTAGGC was tested, and the PBM binding z-score [1] was 6.78, the PBM binding z-score [2] was 5.76 and the PBM binding z-score [3] was 1.88. The PBM binding z-score [4] was 1.63, the PBM binding z-score [5] was 1 and the PBM binding z-score [6] was 1.55. The PBM binding z-score [7] was 0.409, the PBM binding z-score [8] was 1.31 and the PBM binding z-score [9] was 1.29. For the same sequence, the PBM binding z-score [10] was 1.07.
CATACAGGGTGAGCTAGGCCAGAGTAGGGACGGC gave a PBM binding z-score [1] of 0.503, a PBM binding z-score [2] of 1.32 and a PBM binding z-score [3] of -0.282. For the same sequence, the PBM binding z-score [4] was -0.518, the PBM binding z-score [5] was -0.692 and the PBM binding z-score [6] was -0.394. The PBM binding z-score [7] was -0.379, the PBM binding z-score [8] was -0.0235 and the PBM binding z-score [9] was -0.0733. The PBM binding z-score [10] was 0.894.
TCTTGTAGATCAGCAGGCTAAGAAAGCTGGCCAA was tested, and the PBM binding z-score [1] was 1.35, the PBM binding z-score [2] was 0.0627 and the PBM binding z-score [3] was -0.91. For the same sequence, the PBM binding z-score [4] was -0.15, the PBM binding z-score [5] was -1.56 and the PBM binding z-score [6] was -0.333. For the same sequence, the PBM binding z-score [7] was -0.655, the PBM binding z-score [8] was -0.459 and the PBM binding z-score [9] was -0.665. For the same sequence, the PBM binding z-score [10] was -0.469.
Sequence TAGCCTAGCTCATGCGGGCCAGTATAGTGTCGGC has a PBM binding z-score [1] of -0.92, a PBM binding z-score [2] of -0.527 and a PBM binding z-score [3] of -0.361. The PBM binding z-score [4] was -0.899, the PBM binding z-score [5] was -1.61 and the PBM binding z-score [6] was -1.02. It also gave a PBM binding z-score [7] of -0.998, a PBM binding z-score [8] of -1.04 and a PBM binding z-score [9] of -0.996. It also gave a PBM binding z-score [10] of -1.16.
CCTATTAGTTGACCATAAGGGCAAGCGAAGCTCG was tested, and the PBM binding z-score [1] was 0.132, the PBM binding z-score [2] was 0.158 and the PBM binding z-score [3] was -0.0196. For the same sequence, the PBM binding z-score [4] was 0.32, the PBM binding z-score [5] was 1.47 and the PBM binding z-score [6] was 0.536. For the same sequence, the PBM binding z-score [7] was 0.56, the PBM binding z-score [8] was 0.913 and the PBM binding z-score [9] was 1.9. For the same sequence, the PBM binding z-score [10] was 1.65.
For AGAGTGAGGTTATACGTAGATCAGGGAAGAAAGT, the PBM binding z-score [1] was 0.49, the PBM binding z-score [2] was 0.769 and the PBM binding z-score [3] was 1.06. It also gave a PBM binding z-score [4] of 0.722, a PBM binding z-score [5] of 1.66 and a PBM binding z-score [6] of 1.39. For the same sequence, the PBM binding z-score [7] was 1.28, the PBM binding z-score [8] was 1.65 and the PBM binding z-score [9] was 1.14. The PBM binding z-score [10] was 1.78.
Sequence TCTTGTTGATCAATAGAGGTTAAGAAAGTGCGCT has a PBM binding z-score [1] of 1.5, a PBM binding z-score [2] of 0.913 and a PBM binding z-score [3] of 0.422. The PBM binding z-score [4] was 1.13, the PBM binding z-score [5] was 0.192 and the PBM binding z-score [6] was 2.89. For the same sequence, the PBM binding z-score [7] was 0.147, the PBM binding z-score [8] was 1.71 and the PBM binding z-score [9] was 0.519. The PBM binding z-score [10] was 1.05.
CGAACTAGGTCATTGACATGACAGTGAATAGTAA gave a PBM binding z-score [1] of 8.34, a PBM binding z-score [2] of 8.44 and a PBM binding z-score [3] of 3.7. For the same sequence, the PBM binding z-score [4] was 2.52, the PBM binding z-score [5] was 1.93 and the PBM binding z-score [6] was 1.45. For the same sequence, the PBM binding z-score [7] was -0.208, the PBM binding z-score [8] was 2.28 and the PBM binding z-score [9] was 0.896. It also gave a PBM binding z-score [10] of 3.62.
Sequence AGTTACGGGTCAACGAGGTTATAGCACGCGTATA has a PBM binding z-score [1] of 2.76, a PBM binding z-score [2] of 3.97 and a PBM binding z-score [3] of 0.585. For the same sequence, the PBM binding z-score [4] was 1.05, the PBM binding z-score [5] was 1.48 and the PBM binding z-score [6] was 5.12. The PBM binding z-score [7] was 2.21, the PBM binding z-score [8] was 4.6 and the PBM binding z-score [9] was 0.766. For the same sequence, the PBM binding z-score [10] was 4.16.
CCTCGTAGGACAGAAGGTCAGAGCTGTCCGCTTT gave a PBM binding z-score [1] of 0.395, a PBM binding z-score [2] of 0.358 and a PBM binding z-score [3] of -0.69. It also gave a PBM binding z-score [4] of -1.03, a PBM binding z-score [5] of 1.25 and a PBM binding z-score [6] of 1.47. For the same sequence, the PBM binding z-score [7] was -0.0848, the PBM binding z-score [8] was 2.1 and the PBM binding z-score [9] was -0.0313. It also gave a PBM binding z-score [10] of 3.02.
Work on TAGCCTAGGTCTGATCGGGCCAGTATACGCTATA yielded a PBM binding z-score [1] of -0.797, a PBM binding z-score [2] of -0.522 and a PBM binding z-score [3] of -0.763. For the same sequence, the PBM binding z-score [4] was -0.994, the PBM binding z-score [5] was -0.906 and the PBM binding z-score [6] was -0.673. It also gave a PBM binding z-score [7] of -1.05, a PBM binding z-score [8] of -0.33 and a PBM binding z-score [9] of -1.47. The PBM binding z-score [10] was -0.362.
With CCTGACGGGTCACTGACAGGTTATAGCATTTGGA the PBM binding z-score [1] was 1.12, the PBM binding z-score [2] was 1.82 and the PBM binding z-score [3] was 0.147. The PBM binding z-score [4] was -0.292, the PBM binding z-score [5] was 3.03 and the PBM binding z-score [6] was 3.08. The PBM binding z-score [7] was -0.179, the PBM binding z-score [8] was 4.01 and the PBM binding z-score [9] was 0.536. The PBM binding z-score [10] was 3.69.
